Rows were chosen to be rich in hits. Some 18% of all compounds tested hit in one or more screens of this group.
IL1B secr inh: qHTS for Inhibitors of Inflammasome Signaling: IL-1-beta AlphaLISA Primary Screen; THP-1 LPS/ATP IL-1B secretion, AlphaLISA, 16 h; hits give low values; activity change, % at 57.5 µM; 4.7% of 360,000 active; AID 743279, 2014; in the data active means activity change below about -50%; inconclusive means mostly about -30% to -49%
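Secreted IL-1B measured by AlphaLISA bead assay after 16 h compound exposure of THP-1 cells; compounds (final up to 57.5 uM) added 1 h before LPS (250 ng/mL) and ATP (1.25 mM) stimulation; lower signal means less secretion.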
DT40 TDP1 CPT: qHTS for Inhibitors of human tyrosyl-DNA phosphodiesterase 1 (TDP1): qHTS in cells in presence of CPT. AID 686979, 2013. chicken DT40 Tdp1-/-;hTDP1 cells + 20 nM CPT, ATP luminescence, 48 h. 12% of 420,000 active. Potency, µM (series often up to 46.2 µM), for inactives: at the top dose activity change, negative = growth inhibition, most hits filed as inhibitors; further: potency means the concentration at half of the fitted maximal effect; nearly all actives have a fitted effect of over 55% in size
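Cell growth measured by CellTiter-Glo luminescence after a minimum 48 h, 37 C compound exposure with 20 nM CPT in Tdp1-knockout DT40 cells stably expressing hTDP1, seeded 400/well; qHTS titration format.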
RORg inh: qHTS for inhibitors of ROR gamma transcriptional activity | 5.4% of 310,000 active | Drosophila S2 Gal4-RORgamma UAS-luciferase reporter, 20 h | AID 2551, 2010 | Potency, µM (series often up to 53.6 µM), for the others: at the highest dose activity change, negative = inhibition, usual class: inhibitors; further: potency means the concentration at half of the fitted maximal effect; nearly all actives have a fitted effect of over 60% in size
Target sequence (P51450 whole entry, looked up, the tested form may be a part): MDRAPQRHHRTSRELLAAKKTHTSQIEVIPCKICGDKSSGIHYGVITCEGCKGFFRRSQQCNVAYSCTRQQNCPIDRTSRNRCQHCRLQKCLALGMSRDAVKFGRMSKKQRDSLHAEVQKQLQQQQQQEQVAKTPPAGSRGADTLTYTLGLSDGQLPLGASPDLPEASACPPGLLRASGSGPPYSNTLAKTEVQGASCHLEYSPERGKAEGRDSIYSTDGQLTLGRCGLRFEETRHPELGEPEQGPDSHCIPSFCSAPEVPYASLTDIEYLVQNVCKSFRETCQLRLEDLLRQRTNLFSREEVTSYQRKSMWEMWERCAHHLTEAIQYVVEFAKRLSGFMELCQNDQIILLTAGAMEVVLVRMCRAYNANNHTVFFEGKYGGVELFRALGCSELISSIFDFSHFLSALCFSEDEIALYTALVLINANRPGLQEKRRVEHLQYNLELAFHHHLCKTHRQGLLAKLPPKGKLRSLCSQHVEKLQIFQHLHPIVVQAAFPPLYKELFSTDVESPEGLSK
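Stable Schneider cell line, Gal4 DNA-binding domain fused to ROR gamma, UAS-luciferase. Cmpd 1 hr RT → CuSO4 700 uM final → 20 hr RT → luciferase reagent 10 min → luminescence.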
DT40 TDP1 no CPT: qHTS for Inhibitors of human tyrosyl-DNA phosphodiesterase 1 (TDP1): qHTS in cells in absence of CPT | 15% of 420,000 active | Potency, µM (doses to about 46.2 µM), inactives show at the highest dose activity change, negative = growth inhibition, actives largely listed as inhibitors | DT40 Tdp1-/- hTDP1 cells, no CPT, ATP luminescence, 48 h; further: potency means the concentration at half of the fitted maximal effect; nearly all actives have a fitted effect of over 55% in size
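No-CPT arm: Tdp1-/-;hTDP1 DT40 cells (400/well) plus compounds, incubated ≥48 hr at 37 °C. Readout CellTiter-Glo luminescence.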
Gal4-VP16 FLuc: VP16 counterscreen qHTS for inhibitors of ROR gamma transcriptional activity; Drosophila S2 Gal4-VP16 UAS-luciferase, luminescence, 20 h; Potency, µM (top dose mostly 53.6 µM), without a hit: at the highest dose activity, negative = inhibition, hits mostly inhibitors; 3.5% of 310,000 active;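 further: Gal4-VP16 expression switched on by copper sulfate through the metallothionein promoter; potency means the concentration at half of the fitted maximal effect; nearly all actives have a fitted effect of over 50% in size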
LDHA inh: qHTS assay for inhibitors of human lactate dehydrogenase; 0.15% of 480,000 active; activity change, % (values are at about 110 or 230 µM); purified LDHA, NADH/diaphorase-resazurin fluorescence; hits give low values; in the data active means activity change below about -30%; inconclusive means mostly about -25% to -30%;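 further: plate controls were DMSO wells for no effect and wells without enzyme for full effect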
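Remaining NADH was detected by diaphorase (0.133 mg/mL) converting 37 µM resazurin to fluorescent resorufin, read at 0 and 20 minutes. The preceding 5-minute room-temperature reaction used 2 nM LDHA, 0.2 mM sodium pyruvate and 0.06 mM NADH at pH 7.4.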
Active calls of the source: *; ? = inconclusive; . = no result shown; [ ] = another dose, or the depositor's remark. Unless noted, the call rests on the fitted dose curve; in most records, active means well fitted curve in the direction sought with a large enough effect; inconclusive means small, poorly fitted or top-dose-only effect, or another doubt; inactive means no such curve, though single readings can be large; an effect the other way counts as inactive or inconclusive. Unless noted, on the % scale 0 is the no-effect control and ±100 the full control effect.

SMILES	IL1B secr inh	DT40 TDP1 CPT	RORg inh	DT40 TDP1 no CPT	Gal4-VP16 FLuc	LDHA inh
COc1cccc(/C=C2/C(=O)c3ccccc3OC2c2ccccc2)c1 (stereo not given)	.	.	.	.	.	11
Cc1ccc(C(=O)Nc2cc(Cl)ccc2OC(=O)c2ccc(C)cc2)cc1	.	.	1%	.	0%	.
CCc1ccc(CNC(=O)c2cnc3sc(N4CCCCC4)nn3c2=O)cc1	.	-21%	.	-16%	.	-7
CN(Cc1ccc(-c2ccc(Br)cc2)o1)C(=O)CSc1nnc(C2CC2)n1C1CC1	.	.	.	.	.	-2
Cc1cc(OCC(=O)N2CCc3ccccc3C2)c2c(-c3ccccc3)cc(=O)oc2c1	-26	23µM*	-9%	?	0%	3
COc1ccc(C2c3[nH]c4ccccc4c3C[C@H]3C(=O)N(C4CCN(Cc5ccccc5)CC4)CC(=O)N23)c(OC)c1 (stereo not given in full)	9	?	15%	15µM*	-3%	-2
COc1ccc(-c2cc(NC(=O)c3ccco3)n(C3CCS(=O)(=O)C3)n2)cc1 (stereo not given)	.	.	.	.	.	-2
CC(C)(C)c1ccc(O)c(O)c1	-81*	34µM*	?	?	?	16
Cc1nc(NC(=O)c2ccco2)sc1-c1csc(Nc2ccc(Cl)cc2)n1	-9	21µM*	24%	16µM*	-7%	-17
CCN(Cc1nc(-c2cccc(C)c2)no1)C(=O)c1ccc2c(c1)OCO2	-69*	-5%	?	-6%	4%	-8
O=C(NCCS(=O)(=O)N1CCN(c2ccc(F)cc2)CC1)c1cccc(C(F)(F)F)c1	.	?	.	18µM*	.	-2
Cc1cc(C(=O)CN2CCN(c3ccc(O)cc3)CC2)c(C)n1C1CCS(=O)(=O)C1 (stereo not given)	.	.	.	.	.	24
CS(=O)(=O)N1CCCC(C(=O)N2CCN(c3cccc(Cl)c3)CC2)C1 (stereo not given)	-1	21µM*	-17%	?	-2%	-6
CCCCNC(=O)c1sc2ncnc(N3CCc4ccccc4C3)c2c1C	-12	15µM*	21%	8.2µM*	-1%	2
O=C(c1c[nH]c2ccccc12)C(Sc1ncc(C(F)(F)F)cc1Cl)c1ccccc1 (stereo not given)	.	.	.	.	.	11
CC(C)C(=O)N1CCN(c2nc(-c3ccccc3)c3c(c2C#N)CCCC3)CC1	-57*	?	0%	?	-1%	1
Cn1nc(-c2ccc(OCC(=O)NCC3CCCO3)cc2)c2ccccc2c1=O (stereo not given)	42	18µM*	7%[10 µM]	12µM*	-29%	-4
COc1ccc(-c2nc3c4ccccc4ccn3c2Cc2cccc(F)c2)cc1OC	-24	?	.	?	.	-1
CCOC(=O)COc1ccc(F)cc1C(=O)c1ccn2nc(-c3ccc(OC)cc3)cc2n1	.	.	.	.	.	-1
COc1ccc(OC)c(/C=C/C(=O)c2ccc(Cl)cc2)c1	-89*	18µM*	?	?	-16%	2
Cc1onc(-c2ccccc2Cl)c1-c1nc(-c2ccccn2)no1	-17	?	-30%	16µM*	-5%	-7
CO[C@@H]1CN(C)C(=O)c2ccc(NC(=O)C3CCCC3)cc2OC[C@@H](C)N(Cc2ccc(F)cc2)C[C@H]1C	0	?	.	?	.	-3
O=C(Nc1ccc2nc(N3CCN(C4CCCCC4)CC3)cc(C(=O)O)c2c1)c1ccccc1F	.	.	.	.	.	23
CCCc1cc(=O)[nH]c(SCc2nc(-c3ccc(OC)cc3OC)no2)n1	.	.	.	.	.	5
O=C(Nc1cccc(-c2cccc(F)c2)c1)C1CCN(C2CCC2)CC1	-14	?	1%	5.2µM*	0%	-13
SMILES	IL1B secr inh	DT40 TDP1 CPT	RORg inh	DT40 TDP1 no CPT	Gal4-VP16 FLuc	LDHA inh
Fc1ccc(NC(=S)NC2CC2)cc1	.	.	.	.	.	0
Cc1ccc(-c2nnc(N3CCC(C)CC3)c3ccccc23)cc1C	-95*	6.5µM*	20µM*	9.2µM*	18µM*	1
O=C(Nc1cccc(S(=O)(=O)N2CCCCC2)c1)c1ccc(OCC2CCCO2)cc1 (stereo not given)	-15	21µM*	?	16µM*	?	-2
O=C(CCCN1C(=O)/C(=C/c2ccco2)SC1=S)Nc1cccc(C(=O)O)c1	11	12%	-11%	6%	-25%	14
Cc1nn(-c2cc(C)c3ccccc3n2)c2c1C1C(C2)C1(C)C (stereo not given)	26	18µM*	0.71µM*	?	18µM*	-1
C=CCn1c(SC(F)F)nc2scc(-c3ccco3)c2c1=O	?	9%	?	5%	5µM*	-3
N#C/C(=C/c1ccc(OCCOc2ccccc2)cc1)c1ccc(Cl)cc1Cl	.	.	.	.	.	-1
N#CC1=C(N)OC2=C(C(=O)CC(c3cccc(Cl)c3)C2)C1c1ccc(Cl)cc1 (stereo not given)	.	.	.	.	.	7
Cc1ccc(OCc2nc(-c3ccc(C(=O)NCc4ccc(OC(C)C)cc4)cc3)oc2C)cc1	.	?	.	21µM*	.	-5
CCC1(c2ccccc2)CN(C)C1=O (stereo not given)	-9	3%	.	-13%	.	-8
O=C(CN1CCCN(Cc2ccc(F)cc2)S1(=O)=O)NCc1ccccc1Cl	.	?	.	16µM*	.	-1
CC1Sc2ccc(C(=O)NCc3ccccn3)cc2NC1=O (stereo not given)	8	0.82µM*	.	0.65µM*	.	-10
CNC(=S)N(CCc1c(C)[nH]c2ccc(OC)cc12)Cc1cccnc1	0	-5%	33%	-25%	-2%	-3
CC(=O)C1=NN(c2ccccc2)C(c2ccc3c(c2)OCO3)N1c1ccccc1 (stereo not given)	28	?	16%	?	-6%	1
CCN1CCN(C(c2cccc(OC)c2OC)c2nnnn2Cc2ccco2)CC1 (stereo not given)	-1	4%	3%	4%	-1%	-5
